Compounds without any hit were thinned out: in the full panel of roughly 79,000, 15% have a hit. A number with no mark means an inactive call. The source made the active and inactive calls. Rule as the data show it: active = growth inhibition above about 70%; inactive = the rest. Where a SMILES comes first, the peptide text is derived from it. [ ]: non-standard residue; d: D form. The star is where a group is joined. Ac5c = NC1(C(=O)O)CCCC1; Boc = CC(C)(C)OC(=O)*; OSu = O=C1CCC(=O)N1O*
Legend:
[1] = NCI Yeast Anticancer Drug Screen. Data for the rad50 strain (AID 155);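 also: 0% = growth of vehicle-only cultures of the same strain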; conditions: S. cerevisiae rad50 strain growth inhibition; at 50.0 µM; hits give high values
Method in brief: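 Vehicle-treated cultures provide the reference for the growth inhibition reported for compound-exposed, repair-deficient yeast.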

[2] = NCI Yeast Anticancer Drug Screen. Data for the mec2-1 strain (AID 157); conditions: S. cerevisiae mec2-1 strain, at 50.0 µM, hits give high values
Method in brief: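 Yeast mec2-1 mutant treated with compound. Readout: growth inhibition vs vehicle controls.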

[3] = NCI Yeast Anticancer Drug Screen. Data for the sgs1 mgt1 strain (AID 161);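 also: 0% = growth of cultures given vehicle only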; conditions: S. cerevisiae sgs1 mgt1 strain, at 50.0 µM, hits give high values
Method in brief: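 Read-out: growth inhibition vs vehicle controls. Cells: mutant yeast strain deficient in DNA damage repair.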

[4] = NCI Yeast Anticancer Drug Screen. Data for the cln2 rad14 strain (AID 165);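 also: 0% = growth equal to vehicle treated cultures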; conditions: S. cerevisiae cln2 rad14 strain, at 50.0 µM, hits give high values
Method in brief: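 cln2 rad14 yeast strain; compound exposure; growth inhibition read vs vehicle controls.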

[5] = NCI Yeast Anticancer Drug Screen. Data for the bub3 strain (AID 167); conditions: S. cerevisiae bub3 mutant strain, at 50.0 µM, hits give high values
Method in brief: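 Mutant yeast screening strain plus compound; vehicle-treated cultures serve as the 0% inhibition reference.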

[6] = NCI Yeast Anticancer Drug Screen. Data for the mlh1 rad18 strain (AID 175); conditions: S. cerevisiae mlh1 rad18 strain growth inhibition; at 50.0 µM; hits give high values
Method in brief: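 Yeast w/ defined DNA-repair lesions; compound exposure; growth vs vehicle controls → % inhibition.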

Structure (SMILES)	growth inhibition [1]	growth inhibition [2]	growth inhibition [3]	growth inhibition [4]	growth inhibition [5]	growth inhibition [6]
CC(C)(C)OC(=O)NC(Cc1ccc(O)cc1)C(=O)NC(CCCCN)C(=O)NC(Cc1ccc(O)cc1)C(=O)NC(CCCCN)C(=O)ON1C(=O)CCC1=O (stereo unspecified) (Boc-YKYK-OSu; configuration not given here)	-12.2%	-15.5%	-6.7%	29.1%	-2.8%	4.45%
O=C1CSC(=S)N1c1ccco1	3.4%	-20.1%	17.9%	20.7%	-13.1%	2.85%
NC(=S)NNC(N)=S	2.2%	-12.9%	-7.3%	17.4%	-3.2%	24.5%
C=CCNc1nc2c(s1)CCc1cc(OC)c(OC)cc1-2	30.1%	10.6%	12%	29.4%	15.2%	61.6%
O=C(C[n+]1ccccc1)c1ccccc1	1.75%	-4.4%	-2.4%	-18.5%	9.45%	30.7%
CCOC(=O)N(C)C	18.9%	12.8%	3.65%	11.1%	12.1%	8%
COc1c2c(cc3c1C(=O)Cc1ccc4c(c1CN(C)CC3)OCO4)OCO2	7.15%	-3.4%	-1.15%	24.4%	8.95%	7.25%
CCCCCC(=O)OC	4.75%	-8.15%	-28.4%	-17.1%	-11.2%	10.8%
Cn1ccnc1SC(=O)C(Cl)(c1ccccc1)c1ccccc1	-13.2%	5.85%	-0.8%	-18.4%	0.35%	5.45%
Cc1c2oc3c(C)ccc(C(=O)NCCc4ccccn4)c3nc-2c(C(=O)NCCc2ccccn2)c(N)c1=O	5.9%	-8.05%	4.05%	4.9%	-5.45%	-6.9%
CCOC(=O)c1oc2ccc([N+](=O)[O-])c3c2c1CCC3	1.8%	-1.95%	-7%	-2.35%	-64%	-8.05%
O=C(Oc1cccc2ccccc12)c1cccnc1	-1.45%	-2%	6.4%	-38%	19.7%	31.3%
Cc1cc(-c2ccccc2)cc(C[n+]2ccccc2)[n+]1-c1ccccn1	12.8%	6.2%	9.2%	-3.8%	2.2%	18.9%
Cc1ccc(S(=O)(=O)N(CCOS(C)(=O)=O)CCOS(C)(=O)=O)cc1	12.3%	-13.2%	-0.8%	-2.1%	9.45%	5.25%
N/N=C1/C=Cc2cccc3cccc1c23	19.3%	-37.2%	15.3%	30.2%	16.2%	38.4%
CC[N+](C)(CC)CCOC(=O)C(c1ccccc1)C(O)C1CC=CCC1 (stereo unspecified)	7.15%	-6.3%	-5.65%	-30.6%	-1.45%	2.3%
CC1COCOC1c1ccc2c(c1)OCO2 (stereo unspecified)	17.6%	4%	6%	9.45%	-9.45%	-15.8%
CC(=O)OC1(C)C(=O)OC/C2=C/CN(C)CCC(OC(=O)C(O)(C(C)Cl)CC1C)C2=O (stereo unspecified)	4.75%	2.9%	-7.95%	13%	-6.35%	-43.9%
NCCCc1ccc2c(c1)OCO2	42.2%	6.45%	36%	47.7%	30.4%	50.5%
CCC(C(=O)NC(C)c1ccc(-c2ccccc2)cc1)c1ccccc1 (stereo unspecified)	5.1%	7.55%	10%	13.2%	12.5%	-4.7%
c1ccc(-c2oc3ccc4ccccc4c3c2-c2ccc(OCCN3CCCC3)cc2)cc1	75.8% (active)	58.4%	66.8%	61.2%	51.4%	61.5%

Structure (SMILES)	growth inhibition [1]	growth inhibition [2]	growth inhibition [3]	growth inhibition [4]	growth inhibition [5]	growth inhibition [6]
C=C(C)C(=O)OC1C(C(C)CCCO)=C(CO)CC2OC(=O)C(=C)C21 (stereo unspecified)	-15.9%	-29.1%	-14.5%	-7.7%	-10.3%	-29.1%
Cn1c2ccccc2c(=O)c2c(O)cc3c(c21)C=CC1(CCCCC1)O3	-4.75%	11.4%	-2.25%	19.1%	-5.65%	25.1%
OCCO	-26.4%	-24.1%	-49.3%	-31.6%	-32%	-30.6%
O=C(CCc1ccc(O)c(O)c1)NCCc1cc(O)cc(O)c1	23.1%	-23.9%	-26.8%	-4.95%	-42.5%	-52.5%
CC1=C(C(c2ccccc2)c2ccccc2)C(=O)c2ccccc2C1=O	-3.35%	-6.5%	1.45%	1.5%	-31.8%	-0.7%
CCOC(=O)C(Cc1c[nH]c2ccccc12)NC(=O)C1(O)C(O)C2(CC)C=CCN3CCC4(c5cc(C6(C(=O)OC)CC7CC(CC)CN(CCc8c6[nH]c6ccccc86)C7)c(OC)cc5N(C)C14)C32 (stereo unspecified)	20.8%	20.2%	7.75%	32.4%	17%	6.2%
N#C/C(=C/c1cccc2ccccc12)C(N)=O	21.6%	32.9%	28.4%	6.2%	28.6%	26.1%
CCO/C=N\C1=C(C#N)SC2=N/C(=C\c3ccco3)C(=O)N21	6.1%	-19.2%	-7.4%	5.65%	0.45%	-17.3%
CC(C)C1=CC23CCC4C(C)(C(=O)O)CCCC4(C)C2CC1C1C(=O)N(CCCN(C)C)C(=O)C13 (stereo unspecified)	98.8% (active)	99% (active)	99% (active)	98.2% (active)	98% (active)	98.6% (active)
CCCCCN(CCCCC)C(=O)C(C)Br (stereo unspecified)	-3.6%	-12.9%	12.8%	-12.9%	44.9%	3.1%
COC(=O)C1(NC(=O)C(C)NC(=O)C(CCCCN)NC(=O)C(CC(C)C)NC(C)=O)CCCC1 (stereo unspecified) (Ac-LKA[Ac5c]-OMe; configuration not given here)	3.1%	4.7%	13.8%	-6.25%	-7.8%	8.05%
CC12CCC(Cl)(CC1O)C2(C)C (stereo unspecified)	1.9%	11.6%	1.15%	2.05%	-6.9%	-1.05%
CC(/C=N/N(C)C)=N\N(C)C	-3.75%	5.3%	-5.65%	-60.4%	32.2%	-21.4%
CCOC(=O)C(C(=O)CC(C)C)C(C)C (stereo unspecified)	-15.9%	-25.2%	1.1%	-30.4%	2.95%	-5.7%
[O-][N+](=Nc1ccccc1)c1ccccc1	1.2%	1.35%	35.9%	-0.9%	3.75%	24%
COc1ccc2c(c1)CCC1C2CCC2(C)C(=O)C(n3cnc4c(=S)nc[nH]c43)CC12 (stereo unspecified)	42.3%	24.4%	50%	34.5%	14.2%	51.8%
C[N+](C)(C)CC(=O)N/N=C(/CC(=O)CC(C1=C(O)c2ccccc2OC1)c1ccccc1)C(=O)Nc1cccc(Cl)c1 (stereo unspecified)	58%	39.5%	27.7%	34.4%	28.4%	5.5%
O=C(O)CN1C(=O)NC(C2CC2)(C2CC2)C1=O	-3.15%	-7.15%	-12.8%	-23.2%	8.85%	6.6%
CCCCC(CC)CN(CC(CC)CCCC)C(=O)C(C)OC(=O)C(CC)CCCC (stereo unspecified)	3.7%	6.1%	18%	-4.3%	14.8%	16.9%
O=c1oc2c3ccc4ccccc4c3n(Cc3nc4ccccc4[nH]3)c2c2ccccc12	22.1%	12.2%	19.7%	28.6%	14.6%	25.2%
